Results reported in paper PMC7862700, “An all-to-all approach to the identification of sequence-specific readers for epigenetic DNA modifications on cytosine”.

Tests used:
Experiment in all cases: DAPPL (digital affinity profiling via proximity ligation, sequencing); 10 mM Tris-HCl pH 7.5, 50 mM NaCl, 1 mM DTT, 4% glycerol, room temperature, 30 min; GST-TFs on glutathione beads, 16-mer random dsDNA library, 0.1% formaldehyde crosslink after washing; high values mean tight binding
Settings in all cases: protein: recombinant; tags: N-terminal GST; dsDNA, one strand shown
ERF = target: T1, ERF (Homo sapiens, UniProt P50548 1-548)
T1 sequence: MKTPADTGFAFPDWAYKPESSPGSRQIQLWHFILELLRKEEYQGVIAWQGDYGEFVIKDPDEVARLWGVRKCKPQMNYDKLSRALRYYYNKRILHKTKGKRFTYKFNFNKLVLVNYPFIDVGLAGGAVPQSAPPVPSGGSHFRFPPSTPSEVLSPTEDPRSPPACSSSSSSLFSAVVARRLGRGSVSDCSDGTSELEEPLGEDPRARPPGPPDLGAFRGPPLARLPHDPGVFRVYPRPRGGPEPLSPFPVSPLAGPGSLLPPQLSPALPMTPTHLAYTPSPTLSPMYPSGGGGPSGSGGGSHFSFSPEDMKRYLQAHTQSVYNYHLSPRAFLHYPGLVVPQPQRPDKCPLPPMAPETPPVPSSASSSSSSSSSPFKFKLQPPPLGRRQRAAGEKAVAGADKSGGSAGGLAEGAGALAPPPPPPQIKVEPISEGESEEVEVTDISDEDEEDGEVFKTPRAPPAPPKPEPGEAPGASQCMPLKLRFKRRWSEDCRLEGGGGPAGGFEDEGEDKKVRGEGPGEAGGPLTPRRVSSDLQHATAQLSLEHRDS
Outline: (§1)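 Pools of DNA-barcoded human transcription factors, expressed in yeast as GST fusions on glutathione beads and combined with a tag-only sample, were incubated with 200 nmole of a 16-mer random double-stranded DNA library. Incubation took 30 min at room temperature in Tris/NaCl/DTT/glycerol buffer and was followed by washing, 0.1% formaldehyde crosslinking, proximity ligation (BsaI/T4 ligase, 1 h, 37 °C), PCR amplification and sequencing on an Illumina NextSeq500. Binding signal is the ratio of a hexamer's read frequency for a factor to its frequency for the tag-only sample.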

ETV3L = target: T2, ETV3L (Homo sapiens, UniProt Q6ZN32 1-361)
T2 sequence: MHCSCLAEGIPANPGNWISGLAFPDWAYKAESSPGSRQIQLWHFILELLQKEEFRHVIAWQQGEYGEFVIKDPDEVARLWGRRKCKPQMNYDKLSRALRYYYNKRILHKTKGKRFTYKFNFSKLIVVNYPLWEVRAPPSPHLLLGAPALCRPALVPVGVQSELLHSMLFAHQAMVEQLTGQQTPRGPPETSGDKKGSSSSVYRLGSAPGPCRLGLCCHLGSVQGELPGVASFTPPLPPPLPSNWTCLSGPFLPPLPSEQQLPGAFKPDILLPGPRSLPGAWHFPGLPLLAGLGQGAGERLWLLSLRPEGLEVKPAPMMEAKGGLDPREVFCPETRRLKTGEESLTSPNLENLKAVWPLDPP
Outline: as §1

ETS2 = target: T3, ETS2 (Homo sapiens, UniProt P15036 1-469)
T3 sequence: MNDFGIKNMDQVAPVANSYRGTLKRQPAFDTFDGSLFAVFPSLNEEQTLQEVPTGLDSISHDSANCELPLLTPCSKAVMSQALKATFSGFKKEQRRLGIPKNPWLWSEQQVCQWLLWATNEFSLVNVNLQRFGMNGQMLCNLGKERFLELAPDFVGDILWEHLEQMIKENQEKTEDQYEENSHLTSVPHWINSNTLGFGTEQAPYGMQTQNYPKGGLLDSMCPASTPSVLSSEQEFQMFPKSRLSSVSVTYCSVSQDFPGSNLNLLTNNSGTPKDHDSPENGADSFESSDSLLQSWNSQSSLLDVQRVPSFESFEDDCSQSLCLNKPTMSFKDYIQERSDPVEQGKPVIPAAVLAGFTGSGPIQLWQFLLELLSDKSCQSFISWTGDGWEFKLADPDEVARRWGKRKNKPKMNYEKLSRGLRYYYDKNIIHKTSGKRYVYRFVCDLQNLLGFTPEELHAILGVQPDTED
Outline: as §1

SPDEF = target: T4, SPDEF (Homo sapiens, UniProt O95238 1-335)
T4 sequence: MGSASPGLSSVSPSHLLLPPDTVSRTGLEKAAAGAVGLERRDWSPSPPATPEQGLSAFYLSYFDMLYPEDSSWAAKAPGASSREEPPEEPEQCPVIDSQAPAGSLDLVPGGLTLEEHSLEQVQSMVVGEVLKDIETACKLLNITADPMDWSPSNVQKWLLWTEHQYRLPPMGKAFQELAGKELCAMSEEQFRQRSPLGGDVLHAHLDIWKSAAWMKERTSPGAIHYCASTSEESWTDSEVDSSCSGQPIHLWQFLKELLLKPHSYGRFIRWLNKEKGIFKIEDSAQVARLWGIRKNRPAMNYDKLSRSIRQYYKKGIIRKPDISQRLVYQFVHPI
Outline: as §1

ETV7 = target: T5, ETV7 (Homo sapiens, UniProt Q9Y603 1-341)
T5 sequence: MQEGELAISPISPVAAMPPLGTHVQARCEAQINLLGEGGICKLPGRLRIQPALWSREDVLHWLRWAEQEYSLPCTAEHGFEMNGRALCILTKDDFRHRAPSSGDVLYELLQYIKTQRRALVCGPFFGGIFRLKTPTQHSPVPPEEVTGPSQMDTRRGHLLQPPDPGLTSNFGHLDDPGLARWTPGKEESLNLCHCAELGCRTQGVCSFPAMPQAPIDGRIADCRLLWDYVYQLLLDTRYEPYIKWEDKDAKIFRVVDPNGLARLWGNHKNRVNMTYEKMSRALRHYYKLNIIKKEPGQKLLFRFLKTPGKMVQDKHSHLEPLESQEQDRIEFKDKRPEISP
Outline: as §1

ELF5 = target: T6, ELF5 (Homo sapiens, UniProt Q9UKW6-2 1-255)
T6 sequence: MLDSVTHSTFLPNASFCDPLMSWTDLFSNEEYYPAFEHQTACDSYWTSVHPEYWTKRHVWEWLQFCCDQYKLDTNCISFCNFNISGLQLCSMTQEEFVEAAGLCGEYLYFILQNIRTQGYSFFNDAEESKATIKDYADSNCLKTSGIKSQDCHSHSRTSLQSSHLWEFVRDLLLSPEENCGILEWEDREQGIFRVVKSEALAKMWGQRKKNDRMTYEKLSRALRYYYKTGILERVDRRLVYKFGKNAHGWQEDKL
Outline: as §1

ETV3 = target: T7, ETV3 (Homo sapiens, UniProt P41162-2 1-143)
T7 sequence: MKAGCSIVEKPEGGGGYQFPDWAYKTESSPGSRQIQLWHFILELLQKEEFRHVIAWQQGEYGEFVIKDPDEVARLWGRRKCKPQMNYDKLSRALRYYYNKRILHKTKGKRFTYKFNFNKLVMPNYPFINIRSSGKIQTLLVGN
Outline: as §1

ETV6 = ETV6 (Homo sapiens, UniProt P41212 1-452)
Outline: as §1

Chain of ETV6 (P41212 whole entry): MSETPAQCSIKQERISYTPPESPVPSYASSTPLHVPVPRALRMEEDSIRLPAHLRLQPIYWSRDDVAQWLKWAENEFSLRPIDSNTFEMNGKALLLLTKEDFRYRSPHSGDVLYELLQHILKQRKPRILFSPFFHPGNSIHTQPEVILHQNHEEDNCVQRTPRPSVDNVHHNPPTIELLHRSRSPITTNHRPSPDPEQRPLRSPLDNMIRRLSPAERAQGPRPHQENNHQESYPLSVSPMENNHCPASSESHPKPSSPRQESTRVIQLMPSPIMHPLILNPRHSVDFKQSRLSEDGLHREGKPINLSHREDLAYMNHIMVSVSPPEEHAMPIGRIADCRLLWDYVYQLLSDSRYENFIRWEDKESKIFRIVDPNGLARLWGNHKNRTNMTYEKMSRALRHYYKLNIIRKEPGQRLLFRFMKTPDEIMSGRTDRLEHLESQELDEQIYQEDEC

Row | Sequence | binding signal (ERF) | binding signal (ETV3L) | binding signal (ETS2) | binding signal (SPDEF) | binding signal (ETV7) | binding signal (ELF5) | binding signal (ETV3) | binding signal (ETV6)
1 | TTTGTT | 1.29 fold enrichment (6-mer frequency, TF over GST control) | 1.27 fold enrichment (6-mer frequency, TF over GST control) | 1.26 fold enrichment (6-mer frequency, TF over GST control) | 1.33 fold enrichment (6-mer frequency, TF over GST control) | 1.18 fold enrichment (6-mer frequency, TF over GST control) | 1.27 fold enrichment (6-mer frequency, TF over GST control) | 1.34 fold enrichment (6-mer frequency, TF over GST control) | 1.34 fold enrichment (6-mer frequency, TF over GST control)
2 | CGACAA | 1.18 fold enrichment (6-mer frequency, TF over GST control) | 1.24 fold enrichment (6-mer frequency, TF over GST control) | 1.16 fold enrichment (6-mer frequency, TF over GST control) | 1.27 fold enrichment (6-mer frequency, TF over GST control) | 1.12 fold enrichment (6-mer frequency, TF over GST control) | 1.14 fold enrichment (6-mer frequency, TF over GST control) | 1.15 fold enrichment (6-mer frequency, TF over GST control) | 1.31 fold enrichment (6-mer frequency, TF over GST control)
3 | CCTATC | 1.17 fold enrichment (6-mer frequency, TF over GST control) | 1.22 fold enrichment (6-mer frequency, TF over GST control) | 1.2 fold enrichment (6-mer frequency, TF over GST control) | 1.29 fold enrichment (6-mer frequency, TF over GST control) | 1.3 fold enrichment (6-mer frequency, TF over GST control) | 1.12 fold enrichment (6-mer frequency, TF over GST control) | 1.2 fold enrichment (6-mer frequency, TF over GST control) | 1.12 fold enrichment (6-mer frequency, TF over GST control)
4 | CTAACC | 1.17 fold enrichment (6-mer frequency, TF over GST control) | 1.2 fold enrichment (6-mer frequency, TF over GST control) | 1.15 fold enrichment (6-mer frequency, TF over GST control) | 1.09 fold enrichment (6-mer frequency, TF over GST control) | 1.04 fold enrichment (6-mer frequency, TF over GST control) | 1.14 fold enrichment (6-mer frequency, TF over GST control) | 1.16 fold enrichment (6-mer frequency, TF over GST control) | –
5 | GGTCTT | 1.22 fold enrichment (6-mer frequency, TF over GST control) | 1.07 fold enrichment (6-mer frequency, TF over GST control) | 1.23 fold enrichment (6-mer frequency, TF over GST control) | 1.12 fold enrichment (6-mer frequency, TF over GST control) | 1.19 fold enrichment (6-mer frequency, TF over GST control) | 1.2 fold enrichment (6-mer frequency, TF over GST control) | 1.16 fold enrichment (6-mer frequency, TF over GST control) | –
6 | TGGCTA | 1.33 fold enrichment (6-mer frequency, TF over GST control) | 1.21 fold enrichment (6-mer frequency, TF over GST control) | 1.16 fold enrichment (6-mer frequency, TF over GST control) | 1.28 fold enrichment (6-mer frequency, TF over GST control) | 1.29 fold enrichment (6-mer frequency, TF over GST control) | 1.14 fold enrichment (6-mer frequency, TF over GST control) | 1.18 fold enrichment (6-mer frequency, TF over GST control) | 1.28 fold enrichment (6-mer frequency, TF over GST control)
7 | ATTCTC | 1.22 fold enrichment (6-mer frequency, TF over GST control) | 1.31 fold enrichment (6-mer frequency, TF over GST control) | 1.19 fold enrichment (6-mer frequency, TF over GST control) | 1.19 fold enrichment (6-mer frequency, TF over GST control) | 1.23 fold enrichment (6-mer frequency, TF over GST control) | 1.26 fold enrichment (6-mer frequency, TF over GST control) | 1.17 fold enrichment (6-mer frequency, TF over GST control) | 1.23 fold enrichment (6-mer frequency, TF over GST control)
8 | GCTGAT | 1.07 fold enrichment (6-mer frequency, TF over GST control) | 1.18 fold enrichment (6-mer frequency, TF over GST control) | 1.12 fold enrichment (6-mer frequency, TF over GST control) | 1.07 fold enrichment (6-mer frequency, TF over GST control) | 1.27 fold enrichment (6-mer frequency, TF over GST control) | 1.03 fold enrichment (6-mer frequency, TF over GST control) | 1.2 fold enrichment (6-mer frequency, TF over GST control) | –
9 | CCCGCA | 1.24 fold enrichment (6-mer frequency, TF over GST control) | 1.22 fold enrichment (6-mer frequency, TF over GST control) | 1.18 fold enrichment (6-mer frequency, TF over GST control) | 1.27 fold enrichment (6-mer frequency, TF over GST control) | 1.31 fold enrichment (6-mer frequency, TF over GST control) | 1.27 fold enrichment (6-mer frequency, TF over GST control) | 1.2 fold enrichment (6-mer frequency, TF over GST control) | 1.25 fold enrichment (6-mer frequency, TF over GST control)
